USP1 inh: blocks the human USP1/UAF1 deubiquitinase complex. O94782. recombinant USP1/UAF1, Ub-Rhodamine cleavage fluorescence. Potency, µM (titrated, usually from 57.1 µM), for inactives: at the top dose activity change, negative = inhibition, actives largely listed as inhibitors. actives 0.23% (n = 390,000); also: potency is read from the fitted curve at half-maximal effect; nearly all actives have a fitted effect of over 60% in size
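In this screen, compounds sit with the deubiquitinase complex (1nM) for 15 min at room temperature before Ub-Rho is added at 150nM final. Fluorescence rise is then followed for 6 reads every 60 seconds.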
Tau fibril FP: blocks human tau fibril formation measured by polarization; P10636; K18 P301L tau heparin fibrillization, Alexa594 FP, 6 h; Potency, µM (series often up to 57.7 µM), without a hit: at the top dose activity, negative = inhibition, most hits filed as inhibitors; actives 0.39% (n = 280,000); AID 1468; also: potency is read from the fitted curve at half-maximal effect; nearly all actives have a fitted effect of over 55% in size
Target sequence (P10636 561-689 P618L limits assumed): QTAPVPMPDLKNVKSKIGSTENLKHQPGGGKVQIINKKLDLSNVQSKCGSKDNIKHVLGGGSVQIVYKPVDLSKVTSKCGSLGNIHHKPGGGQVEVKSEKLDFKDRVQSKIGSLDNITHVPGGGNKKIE
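Read-out: fluorescence polarization of Alexa 594-labeled tau (0.24 uM), 555 nm excitation, 632 nm emission. Mixtures held 15 uM unlabeled K18 P301L, compound and 20 uM heparin, pH 7 acetate buffer, incubated 6 hr at 37 C.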
Coupling enz: counter-screen for Giardia aldolase inhibitors: coupling enzyme system. AID 2472. coupling enzyme system counterscreen, AmpLite Red fluorescence. activity change, negative = inhibition, % at 58.2 µM, hits read low. actives 0.67% (n = 290,000); in the data active = activity change below about -30%
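Activity here indicates interference with the coupling reaction, not aldolase inhibition. Compounds at 57.5 uM final met coupling enzymes for 10 min at RT; substrate and AmpLite Red detection followed, with a 525/598 nm fluorescence read after 20 min.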
Tau fluor counter: counter-screen for tau fibril formation inhibitors; actives 0.93% (n = 280,000); Potency, µM (titrated, usually from 57.7 µM), without a hit: at the top dose activity change, negative = decrease; tau K18 P301L Alexa594 fluorescence, heparin fibrillization; AID 1463; also: potency is read from the fitted curve at half-maximal effect; nearly all actives have a fitted effect of over 55% in size
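Human K18 P301L tau (15 uM unlabeled plus 0.24 uM Alexa 594-labeled, final) in 100 mM sodium acetate pH 7 was mixed with compound and 20 uM heparin and incubated 6 hr at 37 C.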
Tau ThT inhib: blocks human tau fibril formation measured by thioflavin T | recombinant tau K18 P301L (four-repeat tau fragment), heparin-induced fibrillization, ThT fluorescence | P10636 | actives 2.1% (n = 270,000) | AID 1460 | Potency, µM (titrated, usually from 57.4 µM), inactives show top-dose activity, negative = inhibition, hits mostly inhibitors; also: potency is read from the fitted curve at half-maximal effect; nearly all actives have a fitted effect of over 55% in size
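Aggregation was driven by heparin (20 uM final) acting on recombinant tau […] bearing P301L in 100 mM sodium acetate pH 7; fibrils were detected with Thioflavin T.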
Active calls of the source: *; ? = inconclusive; nt = no result given; [ ] = remark or other dose. Shown are actives, neighbours in structure and some others; about 2.3% of the full set was active somewhere. Unless noted, calls follow the shape of the dose curve; as a rule, active = well fitted curve in the direction sought with a large enough effect; inconclusive = small, poorly fitted or top-dose-only effect, or another doubt; inactive = no such curve, though single readings can be large; an effect the other way counts as inactive or inconclusive. % is scaled to controls: 0 for no effect and ±100 for the full control effect.

SMILES | USP1 inh | Tau fibril FP | Coupling enz | Tau fluor counter | Tau ThT inhib
COc1cccc(/C=N/NC(=O)c2cc3cc([N+](=O)[O-])ccc3s2)c1O | -9% | 11% | 0 | ? | 2.2µM*
CC(=O)c1cccc(NS(=O)(=O)c2ccc3[nH]c4c(c3c2)CCCCC4)c1 | -7% | 2% | nt | 14µM*[quencher] | -2%
COC(=O)c1cc(NC(=O)Nc2ccc3snnc3c2)cc(C(=O)OC)c1 | -35% | ? | nt | ? | 13%
NS(=O)(=O)c1ccc(N/N=C/C=C/c2ccccc2[N+](=O)[O-])cc1 | -20% | nt | -3 | nt | nt
O=C(CC(=O)N/N=C/c1c(F)cccc1Cl)NCc1ccccc1 | -11% | 1% | -39* | -5% | -8%
CCOC(=O)c1c(C)[nH]c(C)c1S(=O)(=O)NCC(=O)NCc1ccc(C)cc1 | -19% | -2% | nt | 1% | 0%
COc1ccc(O[C@H]2C=C[C@@H](c3ccccc3)O[C@H]2COC(=O)CC/C(C)=N\O[C@@H](C)CN2CCCCc3nc(C)c(C)cc32)cc1 | nt | 1%[11.6 µM] | 3 | -11%[11.6 µM] | -13%[11.5 µM]
CN1/C(=C\C=Nc2ccc3ccccc3c2)C(C)(C)c2ccccc21 | nt | -1% | -7 | -24% | ?
CCCC(=O)Nc1nc(C)c(-c2csc(Nc3ccc(Cl)cc3)n2)s1 | -6% | 7% | 0 | 14µM*[quencher] | 13µM*
O=C(O)c1ccc(Nc2cc(Cl)c3nonc3c2[N+](=O)[O-])cc1 | -17% | -2% | -4 | ? | 7.1µM*
CCOC(=O)CSc1nc2cc(OC)ccc2cc1C#N | -14% | 10% | 1 | ? | 5µM*
NNC(=O)CN1C(c2ccccc2Br)=Nc2ccc(Br)cc2C1c1ccccc1 (configuration not stated) | -25% | 0% | -38* | -3% | -5%
C#CCCCCCCCCCCCc1ccco1 | nt | -8% | -1 | -7% | -9%
COc1ccc(OCC(=O)Nc2cc3oc4ccccc4c3cc2OC)cc1 | -19% | -1% | -5 | -3% | -12%
COc1cc(OC)c(OC)cc1/C=N/N(C)c1ccccc1 | -18% | ? | -3 | 16µM*[quencher] | ?
Cc1nc(N2CCCC2)c2c(C(=O)Nc3cccc(C)c3C)c(C)oc2n1 | -29% | -4% | nt | -6% | -7%
CCOC(=O)c1c(N)sc(C(O)(C(F)(F)F)C(F)(F)F)c1-c1ccc(F)cc1 | ? | 9% | nt | ? | -13%
Cc1ccc2nc(NCCN)c3ncc(C)n3c2c1 | nt | nt | -6 | nt | nt
O=Nc1c(-c2c(O)[nH]c3ccccc23)[nH]c2ccccc12 | nt | ? | -6 | 16µM*[quencher] | 2.8µM*
O=C(Nc1cccc(S(=O)(=O)N2CCCCCC2)c1)c1ccc2ccccc2n1 | -25% | -20% | -1 | ? | -6%
O=[N+]([O-])c1cccnc1N1CCC(c2cc(-c3ccc(Cl)cc3)n[nH]2)CC1 | -20% | -8% | 0 | ? | 7.9µM*
CCOC(=O)C1=C(C)N(c2ccc(OC)cc2)C(=O)/C1=C\c1cccs1 | 3% | ? | 0 | -16% | ?
COc1ccc(CNC(=O)C2(c3cccs3)CCOCC2)cc1 | -19% | ? | nt | 3% | -1%
CNC1=CN=C(c2ccccc2)c2cc(Cl)ccc2N1 | nt | -13% | 5 | -10% | -4%
COc1ccccc1/C=C/C(=O)Nc1ccc(N2CCOCC2)cc1 | -16% | 6% | -1 | ? | 2.5µM*
SMILES | USP1 inh | Tau fibril FP | Coupling enz | Tau fluor counter | Tau ThT inhib
COc1ccc(N2CCN(C(=O)c3nn(C)c4c3CSc3ccccc3-4)CC2)cc1 | -16% | -8% | nt | -10% | 1%
Cc1cc(N(C)C)ccc1N=Nc1ccc2ncccc2c1 | -13% | 11% | -2 | ? | 0.5µM*
O=C1C(NS(=O)(=O)c2ccccc2)=C(N2CCN(c3ccc(F)cc3)CC2)C(=O)c2ccccc21 | -17% | -12% | -21 | 10µM*[quencher] | 6.3µM*
CC1(C)CC(=O)C(=CN2CCN(C(=O)c3ccco3)CC2)C(=O)C1 | 1% | ? | -1 | -19% | ?
COc1cc(Cl)c(C)cc1NC(=O)c1cc2c(Cl)nc3ccc(C)cc3c2s1 | -17% | 4% | nt | -11% | -6%
O=C(Nc1cccc(C(=O)OCc2cc(=O)n3ccsc3n2)c1)c1ccc(F)cc1 | 0% | ? | nt | -4% | -2%
CCSc1nnc(NC(=O)C(C(F)(F)F)C(F)(F)F)s1 | -14% | ? | 1 | -21% | 22µM*
N[C@@H](CSSC[C@H](N)C(=O)O)C(=O)O | nt | nt | -1 | nt | nt
Cc1cc2oc(C(=O)N(Cc3ccccc3)C3CCS(=O)(=O)C3)cc(=O)c2cc1C (configuration not stated) | -10% | -6% | nt | -7% | -3%
Cc1cccc(/C=N/NC(=O)c2ccc(Br)cc2)c1 | -25% | -1% | -1 | -10% | -17%
Cc1cccc(N=C2NC(=O)/C(=C/C=C/c3ccco3)S2)c1C | -18% | ? | 0 | ? | 16µM*
CC1Cc2cc(S(=O)(=O)N(C)c3ccc(Br)cc3)ccc2N1C(=O)C1CC1 (configuration not stated) | -11% | 2% | nt | -18% | -5%
S=C(Nc1cccc(Cl)c1)Nc1cccc2cnccc12 | -19% | 7% | 4 | 4% | 3%
CCN(CC)c1ccc2c(c1)CCCN2 | nt | ? | 2 | ? | 25µM*
O=C(O)CC1S/C(=N/N=C/c2ccc(-c3ccc(Cl)c([N+](=O)[O-])c3)o2)NC1=O (configuration not stated) | -9% | 0% | 10 | -18% | 7.1µM*
Nc1ccccc1C(=O)/C=C/c1ccccc1 | nt | 4% | 2 | -6% | ?
COc1cc2cc3c4c(cc(OC)c(OC)c4c2cc1OC)CCN3C | nt | ? | -45* | 13µM*[quencher] | 10µM*
O=C(N=Nc1ccc(NOC(=O)c2ccccc2Br)cc1)c1ccccc1O | nt | ? | -25 | ? | 10µM*
c1cc2c3c(cccc3c1)C(N1CCOCC1)=N2 | -25% | 9% | -51* | -2% | -15%
S=c1[nH]nc(-c2cc(-c3ccco3)[nH]n2)n1-c1ccccc1Cl | -4% | ? | -4 | ? | 20µM*
Cc1cc(SCC(=O)c2ccc(O)c(O)c2)n2nc(C)c(-c3ccccc3)c2n1 | ? | -4% | -2 | 11µM*[quencher] | ?

Screening results as filed in PubChem.
